TWEAK Fn14 block: inhibitors of TWEAK-Fn14 interaction signaling; inhibition, % at 10 µM; TWEAK-stimulated Fn14 reporter cells, luciferase luminescence, 8 h; 2% of 360,000 active; in the data active means inhibition above about 50%
HIF-2a inh: blocks HIF-2a reporter activity | 786-0 RCC cells HIF-2a reporter, luciferase luminescence, overnight | inhibition, % at 18.8 µM | 0.72% of 360,000 active | AID 624352;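 active means inhibition of the luminescence signal of 40% or more relative to plate controls, in a single-dose primary screen at 18.75 µM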
C8 TRAIL sens: sensitizes caspase-8 expressing cells to TRAIL; NB7+C8 cells + TRAIL, ATPlite viability luminescence; inhibition (viability loss, TRAIL sensitization), % at 10 µM; 1% of 360,000 active;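 active means compounds causing at least 50% loss of cell viability in the single-dose screen, relative to plate controls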
TROY signal inh: blocks TROY-dependent signaling in reporter cells. Q293 LMP1-TROYcd NF-kB luciferase reporter, 4 h. inhibition, % at 10 µM. 0.98% of 360,000 active. AID 1347056;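 active means compounds whose plate-normalised and pattern-corrected inhibition of the luciferase reporter signal at the single screening dose is 50% or more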
HSP90 refold inh: blocks HSP90-mediated luciferase refolding in reticulocyte lysate | 0.91% of 290,000 active | AID 1789 | inhibition, % at 5.6 µM | Rabbit reticulocyte lysate, luciferase refolding luminescence, 3 h;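 active means inhibition above the screen-wide mean plus 3 SD, computed separately per campaign, cut at about 16% in these data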;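 further: 0% = DMSO wells and 100% = 60 µM geldanamycin wells; inhibitors lower the luminescence because luciferase stays unfolded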
aSyn UTR inh: 5' untranslated region of α-synuclein, MLPCN primary screen; 0.82% of 300,000 active; alpha-synuclein 5'UTR reporter, inhibitor activity; inhibition, % (tested at 7.5 µM); AID 1813; in the data active means inhibition above about 60%;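 further: H4 neuroglioblastoma cells stably carrying SNCA 5'UTR luciferase fusion; 0% = DMSO wells and 100% = positive control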
An asterisk follows results filed as active; ? = inconclusive; . = no result shown; ! = not active in a repeat. Shown are actives, neighbours in structure and some others; about 3.9% of the full set was active somewhere.

SMILES	TWEAK Fn14 block	HIF-2a inh	C8 TRAIL sens	TROY signal inh	HSP90 refold inh	aSyn UTR inh
COCC(C)n1c(C)cc(C(=O)COC(=O)c2nn(C)c(=O)c3ccccc23)c1C (stereo not drawn)	7	-21	18	17	.	.
C/C(=N\Nc1cccc2cccnc12)c1ccccn1	70*	-50	75*	-6	7	-17
CCN(CC)S(=O)(=O)c1cc(OC)ccc1N=Nc1ccc(O)c2ncccc12	30	11	13	10	4	?
Nc1nc2ccccc2n1/N=C/c1ccc2c(c1)OCO2	-19	-384	0	-60	-6	-192
c1ccc(SC23CCCCN(CCC2)C32OCCO2)cc1 (stereo not drawn)	-4	7	-12	-7	.	.
O=c1cc(-c2ccccc2)oc2ccccc12	-19	-204	-9	-84	.	.
O=C(CSC1=NCCS1)Nc1ccnc2ccccc12	52*	16	38	29	4	-13
O=C(CCCOc1ccc(Cl)cc1Cl)NCc1ccncc1	-6	8	-2	2	-6	26
COc1ccc(C(=O)C(=O)N2CCN(C(=O)OCc3ccccc3)CC2)cc1	.	-6	-4	.	.	.
Cc1cc(NC(=O)CCN2C(=O)/C(=C\c3ccccc3Cl)SC2=S)no1	-31	9	-3	-6	1	4
O=[N+]([O-])c1ccc(NN=Cc2cccc([N+](=O)[O-])c2)cc1	-27	-88	8	-51	.	.
CCN(CC(=O)Nc1ccc(C#N)cc1)CC(=O)Nc1ccc2c(c1)OCCO2	-6	1	-12	34	.	.
Cc1cc(C(=O)N/N=C2\CCCC(=O)C2)c(C)o1	2	5	-27	6	.	.
O=C(O)c1ccc(N=Nc2c(O)[nH]c3cc(Cl)ccc23)cc1	55*	-275	0	-61	3	-294
Cc1cc(N2CCN(c3nc(-c4ccccc4)cs3)CC2)c2ccccc2n1	66*	-4	17	-28	0	16
C/C(=N\Nc1cc(C)nc(-c2ccccc2O)n1)c1ccccc1	20	-149	27	-24	2	-65
Cc1ccc2c(NCc3ccco3)nc(NC(C)C)nc2c1	-51	-43	7	7	.	.
COc1ccc(/C=N/NC(=O)c2cc(-c3ccc4c(c3)OCO4)n[nH]2)cc1OC	52*	-17	5	-28	-1	-14
CCN(c1ccccc1)S(=O)(=O)c1ccc(C(=O)Nc2nnc(C3CC3)o2)cc1	-15	18	25	26	-1	71*
COc1cc2nc(NC(=O)c3ccc(F)cc3Cl)sc(=O)c2cc1OC	64*	0	14	-4	10	8
Cc1nn(Cc2ccc(Cl)c(Cl)c2)c(C)c1NC(=O)c1cc(-c2ccc3c(c2)OCO3)on1	20	-1	12	20	1	66*
Cc1ccccc1-n1c(SCc2cc(=O)n3ccccc3n2)nc2[nH]ncc2c1=O	60*	10	2	.	1	10
O=C(Nc1ccc2c(c1)OCCO2)C1C(c2ccccc2)=Nc2ccccc2N1C(=O)c1cccnc1 (stereo not drawn)	.	-226	1	.	.	.
COC(=O)C1=C/C=C\CN(C(c2ccccc2)c2ccccc2)/C=C\1C(=O)OC	1	5	-1	-14	.	.
NC(=N\N=Cc1ccccc1)/C(N)=N/N=Cc1ccccc1	-28	-108	-6	-42	.	.
SMILES	TWEAK Fn14 block	HIF-2a inh	C8 TRAIL sens	TROY signal inh	HSP90 refold inh	aSyn UTR inh
CC1(C)c2[nH]c3ccccc3c2C[C@@H]2C(=O)N(Cc3ccccc3Cl)C(=O)N21	51*	-28	16	30	.	15
N/C(CCS(=O)(=O)c1ccc(Cl)cc1)=N\OC(=O)c1ccccc1C(F)(F)F	-24	16	55*	-31	-1	-9
COc1ccc(/C=C2/SC(=S)N(CCC(=O)O)C2=O)cc1	85*	85*	3	39	8	98*
COCC1CCN(C(=O)c2cc(COc3ccc(F)cc3Cl)on2)C1 (stereo not drawn)	94*	-224	-3	-47	.	.
Cc1[nH]nc2nc(SCC(=O)NCCC3=CCCCC3)n(-c3ccc(Br)cc3)c(=N)c12	-7	-12	80*	18	4	75*
C/C(=N\NC(=O)c1ccc(F)cc1)c1ccccn1	-14	-125	55*	-71	9	-93
COc1ccc(N2CCN(CC(=O)Nc3c(C)cccc3C)CC2)cc1	15	5	4	2	.	.
Cc1c(NC(=O)/C(=C\c2ccccc2)NC(=O)c2ccccc2)c(=O)n(-c2ccccc2)n1C	94*	2	-3	-9	0	16
CC(C)NC(=O)C1(C)CSCC(=O)N1CCOc1ccccc1 (stereo not drawn)	.	5	6	.	.	.
Cc1cc(C)c2nc(C)cc(Nc3ccc(C(=O)N(C)C)cc3)c2c1	.	.	.	.	0	-19
O=C(Nc1ccc(-c2csc(Nc3cccc(C(F)(F)F)c3)n2)cc1)c1ccccc1	65*	-16	23	-2	.	14
Cc1ccc(Cn2ncc3c(N4CCN(Cc5ccc(Cl)cc5)CC4)ncnc32)cc1	56*	33	32	26	-1	22
Cn1c(=O)n(C)c2cc([N+](=O)[O-])c(N3CCN(S(=O)(=O)c4ccc5ccccc5c4)CC3)cc21	-15	18	0	-6	-1	28
CCCCCCCCN1C(=O)[C@H](CC(=O)NCc2cccc3ccccc23)C[C@@]2(C(=O)OCC)CCCC=C12	21	-10	5	0	.	.
O=C(CN1C(=O)c2ccccc2S1(=O)=O)c1ccccc1	100*	46*	29	77*	6	.
Oc1c(N=NC(=S)Nc2ccccc2F)c2ccccc2n1Cc1ccccc1F	13	7	19	18	0	87*
O=C(Oc1c(-c2ccccc2)c(=O)n2c3c(cccc13)CC2)c1ccc(Cl)cc1	9	7	3	53*	5	-3
CCCCNC(=O)C1c2ccccc2OCC(=O)N1CCc1ccc(OC)c(OC)c1 (stereo not drawn)	-5	6	4	2	.	.
O=C(C=Cc1ccccc1)c1c[nH]c2ccccc2c1=O	78*	-18	24	3	.	.
CCCCn1c(N)c(N(C)C(=O)C2CC(=O)N(Cc3ccco3)C2)c(=O)[nH]c1=O (stereo not drawn)	29	6	5	3	.	.
COc1cc(-c2nc(-c3ccc(NC(=O)c4ccc(Br)o4)cc3)no2)cc(OC)c1OC	59*	-162	33	8	-2	1
Cc1cc(NCCCCCCCNc2cc(C)nc3cc([N+](=O)[O-])ccc23)c2ccc([N+](=O)[O-])cc2n1	77*	33	58*	34	.	.

Compound activity deposited in PubChem BioAssay by several laboratories.
